The structures appear in SMILES notation. “And” between values parts separate entries of the source, which are not always exact repeats. Equal values may be shown once. About 79,000 compounds went through this panel and 15% of them were active in at least one assay; those are over-represented in the sample as a whole. More than one record can exist for a structure, and the calls need not agree. The source made the active and inactive calls. Cut-off read from the data, not from the text of the source: active = growth inhibition above about 70%; inactive = the rest.

A short description of experiment [1]: NCI Yeast Anticancer Drug Screen. Data for the rad50 strain (AID 155).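 Note: 0% = growth of vehicle-only cultures of the same strain.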 To be noted: S. cerevisiae rad50 strain growth inhibition, stronger effect = higher value. An outline of the steps:
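Relative growth inhibition (compound vs vehicle) was measured in yeast with a defined repair-gene alteration.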

Experiment [2] can be described thus: NCI Yeast Anticancer Drug Screen. Data for the mec2-1 strain (AID 157). Particulars: S. cerevisiae mec2-1 strain, stronger effect = higher value. Summed up:
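Readout is yeast growth inhibition, normalised to vehicle-treated controls, in the mec2-1 strain exposed to compound.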

Experiment [3] in a line: NCI Yeast Anticancer Drug Screen. Data for the sgs1 mgt1 strain (AID 161).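 Note: 0% = growth of cultures given vehicle only.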 To be noted: S. cerevisiae sgs1 mgt1 strain, stronger effect = higher value. Summed up:
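Compounds are added to genetically altered yeast, and growth is compared with cultures given vehicle alone to give percent inhibition.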

A short description of experiment [4]: NCI Yeast Anticancer Drug Screen. Data for the cln2 rad14 strain (AID 165).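 Note: 0% = growth equal to vehicle treated cultures.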 To be noted: S. cerevisiae cln2 rad14 strain, stronger effect = higher value. An outline of the steps:
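Relative to vehicle controls, growth inhibition of compound-treated cln2 rad14 yeast was recorded.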

Experiment [5] can be described thus: NCI Yeast Anticancer Drug Screen. Data for the bub3 strain (AID 167). To be noted: S. cerevisiae bub3 mutant strain, stronger effect = higher value. Summed up:
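Screening used yeast with an engineered genetic alteration affecting cell cycle control. Compound-exposed cultures were compared with vehicle cultures, and reduced growth was taken as inhibition.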

The nature of experiment [6]: NCI Yeast Anticancer Drug Screen. Data for the mlh1 rad18 strain (AID 175). To be noted: S. cerevisiae mlh1 rad18 strain growth inhibition, stronger effect = higher value. An outline of the steps:
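Test agents were incubated with a yeast strain of defined genotype (DNA damage repair defect). Inhibition of growth was derived by comparison with vehicle-exposed cultures.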

[7] abbreviates: at 5.0 µM (retest, dose inferred, filed as 0.5).
Setting [8] is: at 50.0 µM (retest, dose inferred, filed as 5.0).

Turning to `O=c1oc2ccccc2c(O)c1C(c1ccco1)c1c(O)c2ccccc2oc1=O`, the growth inhibition in experiment [1] (setting [7]) is 11% (inactive); in experiment [1] (setting [8]), 22% (inactive); in experiment [1] (at 50.0 µM) it was 79% (active); in experiment [2] (setting [7]), 13% (inactive); in experiment [2] (setting [8]), 24% (inactive); in experiment [2] (at 50.0 µM), 79.2% (active). Further, the growth inhibition in experiment [3] (setting [7]) is -6% (inactive); in experiment [3] (setting [8]), 43% (inactive); in experiment [3] (at 50.0 µM), 44.2% (inactive); in experiment [4] (setting [7]), 16% (inactive); in experiment [4] (setting [8]), 28% (inactive); in experiment [4] (at 50.0 µM) it was 41.5% (inactive). The growth inhibition in experiment [5] (setting [7]) was 9% (inactive); in experiment [5] (setting [8]), 56% (inactive); in experiment [5] (at 50.0 µM) it was 34.2% (inactive); in experiment [6] (setting [7]) it was 9% (inactive); in experiment [6] (setting [8]), 19% (inactive); in experiment [6] (at 50.0 µM), 27.5% (inactive).
For `Oc1ccc([Te]CCNCC[Te]c2ccc(O)cc2)cc1`, the growth inhibition in experiment [1] (setting [7]) is 58% (inactive); in experiment [1] (setting [8]) it was 58% (inactive); in experiment [1] (at 50.0 µM), 40.8% (inactive); in experiment [2] (setting [7]), 37% (inactive); in experiment [2] (setting [8]), 37% (inactive); in experiment [2] (at 50.0 µM), 0.3% (inactive). In addition, the growth inhibition was 40% (inactive) in experiment [3] (setting [7]); 40% (inactive) in experiment [3] (setting [8]); 16.1% (inactive) in experiment [3] (at 50.0 µM); 13% (inactive) in experiment [4] (setting [7]); 13% (inactive) in experiment [4] (setting [8]); 48.3% (inactive) in experiment [4] (at 50.0 µM). The growth inhibition was 29% (inactive) in experiment [5] (setting [7]); 29% (inactive) in experiment [5] (setting [8]); 30.9% (inactive) in experiment [5] (at 50.0 µM); 36% (inactive) in experiment [6] (setting [7]); 36% (inactive) in experiment [6] (setting [8]); 71.5% (active) in experiment [6] (at 50.0 µM).
Regarding `O=C1CN2C(Cl)(Cl)C2(c2ccccc2)c2cc(Cl)ccc2N1CC1CC1` (configuration not stated), the growth inhibition in experiment [1] (setting [7]) was 54% (inactive); in experiment [1] (setting [8]), 93% (active); in experiment [1] (at 50.0 µM), 90.3% (active); in experiment [2] (setting [7]) it was 29% (inactive); in experiment [2] (setting [8]) it was 93% (active); in experiment [2] (at 50.0 µM), 91.3% (active). Also, the growth inhibition in experiment [3] (setting [7]) was 27% (inactive); in experiment [3] (setting [8]), 94% (active); in experiment [3] (at 50.0 µM), 92.7% (active); in experiment [4] (setting [7]), 18% (inactive); in experiment [4] (setting [8]), 91% (active); in experiment [4] (at 50.0 µM), 88.3% (active). Further, the growth inhibition is 39% (inactive) in experiment [5] (setting [7]); 93% (active) in experiment [5] (setting [8]); 68.2% (inactive) in experiment [5] (at 50.0 µM); 65% (inactive) in experiment [6] (setting [7]); 92% (active) in experiment [6] (setting [8]); 87.3% (active) in experiment [6] (at 50.0 µM).
For the compound `Nc1ccc(N=Nc2ccccc2)cc1`, the growth inhibition is 1% (inactive) in experiment [1] (setting [7]); 76% (active) in experiment [1] (setting [8]); 69.7% (inactive) in experiment [1] (at 50.0 µM); -4% (inactive) in experiment [2] (setting [7]); 37% (inactive) in experiment [2] (setting [8]); 17.6% (inactive) in experiment [2] (at 50.0 µM). Besides, the growth inhibition in experiment [3] (setting [7]) is 1% (inactive); in experiment [3] (setting [8]), 92% (active); in experiment [3] (at 50.0 µM), 37.4% (inactive); in experiment [4] (setting [7]) it was 5% (inactive); in experiment [4] (setting [8]) it was 50% (inactive); in experiment [4] (at 50.0 µM) it was 3.25% (inactive). Moreover, the growth inhibition was 3% (inactive) in experiment [5] (setting [7]); 43% (inactive) in experiment [5] (setting [8]); 37.4% (inactive) in experiment [5] (at 50.0 µM); 1% (inactive) in experiment [6] (setting [7]); 78% (active) in experiment [6] (setting [8]); 82.5% (active) in experiment [6] (at 50.0 µM).
Take `CC12CCC(O)CC1=CCC1C2CCC2(C)C(NC(=O)C3CCCN3C(=O)CN(CCCl)CCCl)CCC12` (configuration not stated): the growth inhibition in experiment [1] (setting [7]) was -5% (inactive); in experiment [1] (setting [8]) it was 56% (inactive); in experiment [1] (at 50.0 µM), 79% (active); in experiment [2] (setting [7]), -4% (inactive); in experiment [2] (setting [8]), 46% (inactive); in experiment [2] (at 50.0 µM), 72.5% (active). For the same compound, the growth inhibition in experiment [3] (setting [7]) was 1% (inactive); in experiment [3] (setting [8]), 80% (active); in experiment [3] (at 50.0 µM), 91.5% (active); in experiment [4] (setting [7]), -5% (inactive); in experiment [4] (setting [8]), 34% (inactive); in experiment [4] (at 50.0 µM), 63.2% (inactive). The growth inhibition was -6% (inactive) in experiment [5] (setting [7]); 38% (inactive) in experiment [5] (setting [8]); 64.8% (inactive) in experiment [5] (at 50.0 µM); 12% (inactive) in experiment [6] (setting [7]); 76% (active) in experiment [6] (setting [8]); 86.8% (active) in experiment [6] (at 50.0 µM).
Regarding `CN1CC(C(=O)NC2(C)OC3(O)C4CCCN4C(=O)C(Cc4ccccc4)N3C2=O)C=C2c3cccc4[nH]cc(c34)CC21` (configuration not stated), the growth inhibition was 26% (inactive) and -4% (inactive) in experiment [1] (setting [7]); 35% (inactive) and 23% (inactive) in experiment [1] (setting [8]); 8.55% (inactive) and 49.2% (inactive) in experiment [1] (at 50.0 µM); 6% (inactive) and -1% (inactive) in experiment [2] (setting [7]); 14% (inactive) and 29% (inactive) in experiment [2] (setting [8]); 6.75% (inactive) and 70.6% (active) in experiment [2] (at 50.0 µM). In addition, the growth inhibition is 4% (inactive) and -2% (inactive) in experiment [3] (setting [7]); 12% (inactive) and 50% (inactive) in experiment [3] (setting [8]); -9.3% (inactive) and 61.7% (inactive) in experiment [3] (at 50.0 µM); -15% (inactive) and 1% (inactive) in experiment [4] (setting [7]); 22% (inactive) and 15% (inactive) in experiment [4] (setting [8]); -11.6% (inactive) and 40.9% (inactive) in experiment [4] (at 50.0 µM). The growth inhibition in experiment [5] (setting [7]) was -24% (inactive) and 2% (inactive); in experiment [5] (setting [8]), 4% (inactive) and 30% (inactive); in experiment [5] (at 50.0 µM), 8.25% (inactive) and 57% (inactive); in experiment [6] (setting [7]) it was 2% (inactive) and -3% (inactive); in experiment [6] (setting [8]), 33% (inactive) and 65% (inactive); in experiment [6] (at 50.0 µM), 51.1% (inactive) and 73% (active).
Regarding `CCC[CH2][Sn]1([CH2]CCC)[S]CC[N]1S(=O)(=O)c1ccc(C)cc1`, the growth inhibition in experiment [1] (setting [7]) is 79% (active); in experiment [1] (setting [8]), 98% (active); in experiment [1] (at 50.0 µM), 91.8% (active); in experiment [2] (setting [7]) it was 85% (active); in experiment [2] (setting [8]) it was 99% (active); in experiment [2] (at 50.0 µM), 94% (active). For the same compound, the growth inhibition in experiment [3] (setting [7]) was 77% (active); in experiment [3] (setting [8]), 99% (active); in experiment [3] (at 50.0 µM), 92.6% (active); in experiment [4] (setting [7]), 62% (inactive); in experiment [4] (setting [8]), 97% (active); in experiment [4] (at 50.0 µM), 91.5% (active). Besides, the growth inhibition was 88% (active) in experiment [5] (setting [7]); 98% (active) in experiment [5] (setting [8]); 92.3% (active) in experiment [5] (at 50.0 µM); 88% (active) in experiment [6] (setting [7]); 97% (active) in experiment [6] (setting [8]); 92% (active) in experiment [6] (at 50.0 µM).
Consider `COc1cc(C=Nc2cc[c]([Hg][O]C(C)=O)cc2)ccc1O`, for which the growth inhibition was 4% (inactive) in experiment [1] (setting [7]); 23% (inactive) in experiment [1] (setting [8]); 99.5% (active) in experiment [1] (at 50.0 µM); -1% (inactive) in experiment [2] (setting [7]); 67% (inactive) in experiment [2] (setting [8]); 99.5% (active) in experiment [2] (at 50.0 µM). Also, the growth inhibition in experiment [3] (setting [7]) is 2% (inactive); in experiment [3] (setting [8]), 67% (inactive); in experiment [3] (at 50.0 µM), 99.4% (active); in experiment [4] (setting [7]), -4% (inactive); in experiment [4] (setting [8]), 22% (inactive); in experiment [4] (at 50.0 µM), 99.3% (active). The growth inhibition in experiment [5] (setting [7]) was 3% (inactive); in experiment [5] (setting [8]), 75% (active); in experiment [5] (at 50.0 µM), 99.3% (active); in experiment [6] (setting [7]), 0% (inactive); in experiment [6] (setting [8]) it was 56% (inactive); in experiment [6] (at 50.0 µM), 99.3% (active).
Regarding `O=C(O)Cc1ccc2c(c1)OCO2.[Ag]`, the growth inhibition is 99% (active) in experiment [1] (setting [7]); 93% (active) in experiment [1] (setting [8]); 96% (active) in experiment [1] (at 50.0 µM); 99% (active) in experiment [2] (setting [7]); 95% (active) in experiment [2] (setting [8]); 97% (active) in experiment [2] (at 50.0 µM). The growth inhibition was 99% (active) in experiment [3] (setting [7]); 94% (active) in experiment [3] (setting [8]); 96.6% (active) in experiment [3] (at 50.0 µM); 99% (active) in experiment [4] (setting [7]); 94% (active) in experiment [4] (setting [8]); 90.2% (active) in experiment [4] (at 50.0 µM). In addition, the growth inhibition in experiment [5] (setting [7]) was 99% (active); in experiment [5] (setting [8]) it was 93% (active); in experiment [5] (at 50.0 µM), 93.3% (active); in experiment [6] (setting [7]), 99% (active); in experiment [6] (setting [8]) it was 93% (active); in experiment [6] (at 50.0 µM), 94.4% (active).

Values taken from PubChem BioAssay (NCI).
